Unmarked numbers belong to inactive results.

In one test the test system is Plasmodium falciparum NF54-HGL (transmission to Anopheles stephensi). In words: percentage of barcode signal found in uninfected mosquitoes (transmission-blocking activity); higher = stronger blocking of transmission to mosquito, active = 80 or more. As to conditions: 10 µM; gametocyte preincubation time 24 h; readout time post-feed 8 days. On the procedure: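 The mixture was fed to Anopheles stephensi in 96-well plates as blood meals tagged with DNA-barcoded Asaia bacteria. Eight days later, mosquitoes were classed infected or uninfected by luminescence (mean + 5 SD of unfed controls). Barcodes were quantified by Luminex MagPlex-TAG in the pooled uninfected and infected Asaia cultures, background-corrected, and the score is % of barcode signal in uninfected mosquitoes = 100*Iu/(Iu+Ii).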
In the case of `COC(=O)C1=C(C)NC(C)=C(C(=O)OC(C)C)C1c1cccc2nonc12` (configuration not stated), the “percentage of barcode signal found in uninfected mosquitoes” value (from here on “percentage of barcode signal found”) was 57.4%.

With `Cc1cccc(NC(=O)c2cc(S(=O)(=O)N(C)c3ccc(F)cc3)ccc2Cl)n1`, the “percentage of barcode signal found” value is 46.1%.

On to `COc1ccccc1OCCCCn1c(C2CC2)nc2ccccc21`, for which the “percentage of barcode signal found” value is 48.5%.

Take `COc1ccc(Cl)cc1NC(=O)CN(C)C(=O)c1cnn(-c2ccccc2)n1`: the “percentage of barcode signal found” value was 64.6%.

As for `COc1cccc(OCC(=O)c2ccc(Br)cc2)c1`, the “percentage of barcode signal found” value was 13.7%.

In the case of `Cc1cc(NC(=O)c2ccc(S(=O)(=O)N(Cc3ccccc3)C(C)C)cc2)no1`, the “percentage of barcode signal found” value is 35.4%.

Take `COc1ccccc1CNC(=O)c1cc(C2CC2)nc2c1cnn2C(C)C`: the “percentage of barcode signal found” value was 62.8%.

Take `c1coc(CNc2nc(N3CCCCC3)nc3ccccc23)c1`: the “percentage of barcode signal found” value was 38.7%.

With `O=C(NCc1ccoc1)N1CCN(Cc2ccc3c(c2)OCO3)CC1`, the “percentage of barcode signal found” value is 25.5%.

For the molecule `Brc1c(-c2ccc3c(c2)OCO3)nc2ncccn12`, the “percentage of barcode signal found” value was 6.02%.

For the molecule `O=C(Nc1nc(-c2ccccn2)cs1)c1cncn1-c1ccccc1`, the “percentage of barcode signal found” value was 21.4%.

Turning to `CCOc1ccc2cc(-c3nn(CC4CCN(C)CC4)c4ncnc(N)c34)ccc2c1`, the “percentage of barcode signal found” value was -7.02%.

In the case of `CC(C)(C)n1nc(-c2ccccc2)c2c(N)ncnc21`, the “percentage of barcode signal found” value was -3.29%.

For the molecule `Cc1ccc2[nH]c3c(NCCN(C)C)ncnc3c2c1`, the “percentage of barcode signal found” value was 40.6%.

As for `COc1ccc(Nc2ccccc2NC(=O)c2ccc(O)nc2)cc1`, the “percentage of barcode signal found” value is 7.07%.

In the case of `Cc1ccc2nc(Cl)c(CNCc3cccs3)cc2c1`, the “percentage of barcode signal found” value is 7.16%.

The test is the same for the next values; noted with them: 20 µM; gametocyte preincubation time 24 h; readout time post-feed 8 days.
Take `CC(C)(C)c1cc(C(=O)N2CCN(c3nccnc3C#N)CC2)n(Cc2ccccc2)n1`: the “percentage of barcode signal found” value was 33.5%.

For `OCc1ccc(-c2cncc(Nc3cccc(Cl)c3)c2)cc1`, the “percentage of barcode signal found” value is 4.28%.

Regarding `c1ccc(Oc2ccc(-c3cc(N4CCNCC4)[nH]n3)cc2)cc1`, the “percentage of barcode signal found” value is 27.2%.

As to `COc1cc(NC(=O)Cc2nn(C)c(=O)c3ccccc23)ccc1Cl`, the “percentage of barcode signal found” value is 9.49%.

On to `COc1cc(CN2CCC3(C=Cc4ccccc43)CC2)cc2c1OCO2`, for which the “percentage of barcode signal found” value was 0.609%.

For the molecule `COc1cc(Br)cc2cc(C(=O)Nc3cccc(C(F)(F)F)c3)c(=O)oc12`, the “percentage of barcode signal found” value was 19.3%.

In the case of `COc1cc(-c2cc(-c3ccc(S(C)(=O)=O)cc3)cnc2N)ccc1O`, the “percentage of barcode signal found” value is 48.6%.

Take `Nc1ncnc2c1c(-c1cnc3ccccc3c1)nn2CC1CCNCC1`: the “percentage of barcode signal found” value is -2.55%.

For the molecule `O=C(Nc1ccc(C(F)(F)F)c(C(F)(F)F)c1)c1cc(Cl)ccc1O`, the “percentage of barcode signal found” value was 69.4%.

As to `CC(C)(C(=O)Nc1ccc(F)cc1)n1cc(-c2ccccc2F)cn1`, the “percentage of barcode signal found” value was 0.429%.

For the molecule `Cc1nc(-c2ccccn2)nc(N(C)CCc2ccccc2)c1Cl`, the “percentage of barcode signal found” value is 92% (active).

For `Cc1ccccc1C(=O)N1N=C(Nc2ccccc2)SC1(C)C`, the “percentage of barcode signal found” value is -0.332%.

As to `CC(C)(C)c1cnc(NC(=O)c2ccccc2O)s1`, the “percentage of barcode signal found” value was 21.3%.

As to `O=C(Nc1cnc2ccccc2c1)c1cccc(-n2cnnn2)c1`, the “percentage of barcode signal found” value was 21.3%.

On to `CCc1ccc(C(NCc2nc(N)nc(N(C)C)n2)C(C)C)cc1` (configuration not stated), for which the “percentage of barcode signal found” value was 54.2%.

As to `c1ccc(C[C@@H]2CN(c3nccc(Oc4ccc(-n5ccnc5)cc4)n3)CCN2)cc1`, the “percentage of barcode signal found” value is 35.3%.

Regarding `Nc1cccnc1Nc1ccc(Cl)cc1`, the “percentage of barcode signal found” value is 54.5%.

In the case of `COc1cccc(OC)c1C(=O)Nc1ccc(Cl)c(-c2nc3ccccc3s2)c1`, the “percentage of barcode signal found” value was 13.2%.

As for `c1ccc(Oc2ccc(-c3cc(N4CCOCC4)[nH]n3)cc2)cc1`, the “percentage of barcode signal found” value was 1.03%.

With `CCc1ccc(S(=O)(=O)Nc2cc(CN3CCN(CCC(C)C)CC3)ccc2C)cc1`, the “percentage of barcode signal found” value is 22.9%.

Consider `O=C([C@@H](c1ccc(Cl)cc1)c1cccnc1)N1CCN(c2ccc(C(F)(F)F)cc2)CC1`, for which the “percentage of barcode signal found” value was -0.981%.

These data come from the supplement of paper PMC8726507.
